# According to the supplement of paper PMC9177965:
# Where “and” joins values, the source holds several entries; their conditions need not be identical. Equal values may be shown once.
# Columns and labels:
# [1] = system: HT29 RNF43 G659fs (RNF43 659mut, CRISPR-edited); test: cell viability activity relative to DMSO (negative = inhibition); higher = more viable cells (less growth inhibition); settings: 5 µM; 96 h
# Description: (§1)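 Broad Repurposing Library primary screen at a single dose of 5 uM. HT29 sg-Ctrl and HT29 RNF43 G659fs CRISPR-edited isogenic cells were seeded at 2500 cells/well in 384-well plates in duplicate and treated for 96 h. Viability was read by CellTiter-Glo and reported as % activity relative to DMSO, with MG132 as the positive control (negative = growth inhibition).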
# [2] = system: HT29 sg-Ctrl (RNF43 wildtype); test: as above; settings: 5 µM; 96 h
# Description: as §1
SMILES,cell viability activity [1],cell viability activity [2]
Cc1cnc(Nc2ccc(N3CCN(C)CC3)cc2)nc1Nc1cccc(S(=O)(=O)NC(C)(C)C)c1,-83.9%,-89.4%
Cc1cc(Nc2nc(N[C@@H](C)c3ccc(F)cc3)c(C#N)cc2F)n[nH]1,-66.7%,-56.7%
COCCN1CCN(Cc2ccc(-c3n[nH]c4c3C(=O)c3c(NC(=O)NN5CCOCC5)cccc3-4)cc2)CC1,-78.2%,-79.4%
S=c1[nH]cnc2nc[nH]c12,-51.6%,-49.4%
CCCCc1nc2cc(/C=C/C(=O)NO)ccc2n1CCN(CC)CC,-99.3%,-98.6%
O=C(O)/C=C/c1ccc(O)c(O)c1,-66.6%,-80.2%
O=C(O)c1ccc[n+]([O-])c1,-66%,-67.1%
CS(=O)(=O)N1CCc2c(-c3cnc(N)nc3)nc(N3CCOCC3)nc21,-53.1%,-25.2%
Cc1ccc(C)c(OCCCC(C)(C)C(=O)O)c1,-30%,-39.7%
N#Cc1cc2c(OCC(O)CN3CCN(C(c4ccccc4)c4ccccc4)CC3)cccc2[nH]1 (centres undefined),-23.9%,-20.5%
CCCSc1ccc2[nH]c(NC(=O)OC)nc2c1,-63.8%,-76.8%
CC(C)CCN1c2nc(Nc3cc(F)c(O)c(F)c3)ncc2N(C)C(=O)C1C (centres undefined),-29.4%,4.41%
Cc1cc(-c2ccc(/N=N/c3ccc4c(S(=O)(=O)O)cc(S(=O)(=O)O)c(N)c4c3O)c(C)c2)ccc1/N=N/c1ccc2c(S(=O)(=O)O)cc(S(=O)(=O)O)c(N)c2c1O,-43.7%,-20.4%
O=C(Nc1nc2ccc(NC(=O)C34CC5CC(CC(C5)C3)C4)cc2s1)c1ccccc1,-37.7%,-29.4%
CCCCCCCCCCCCCCCC[N+](C)(C)Cc1ccccc1,-46.6%,-34.3%
OCCCNc1cc(-c2ccnc(Nc3cccc(Cl)c3)n2)ccn1,-86.6%,-86%
CC(C)(C)c1ccc(-c2nc3ccccc3[nH]2)cc1,-58.2%,-67.1%
COc1ccc(S(=O)(=O)N(C(C)=O)c2ccccc2/C=C/c2cc[n+]([O-])cc2)cc1,-65.7%,-75.5%
CN(C)CCCC(=O)Nc1ccc(C(=O)Nc2cccc(Nc3ncc(Cl)c(-c4c[nH]c5ccccc45)n3)c2)cc1,-70.8%,-78.1%
CC[C@@H]1C(=O)N(C)c2cnc(Nc3ccc(C(=O)NC4CCN(C)CC4)cc3OC)nc2N1C1CCCC1,-83.2%,-90.4%
N[C@@H](Cn1ccc(=O)n(Cc2ccccc2C(=O)O)c1=O)C(=O)O,-36.8%,-34.1%
COc1cc(Nc2ncc(F)c(Nc3ccc4c(n3)NC(=O)C(C)(C)O4)n2)cc(OC)c1OC,-46.5%,-37.3%
Cc1ccc(C(=O)N(CCCN)[C@@H](c2oc3cc(Cl)ccc3c(=O)c2Cc2ccccc2)C(C)C)cc1,-63.6%,-78.3%
Nc1ccccc1NC(=O)c1ccc(CNc2nccc(-c3cccnc3)n2)cc1,-87.7%,-77%

SMILES,cell viability activity [1],cell viability activity [2]
Cn1cc(-c2[nH]c3cc(NC(=O)[C@H](N)C4CCCCC4)cc4c3c2C=NNC4=O)cn1,-54.9%,-79.1%
COc1cc(N2CCC(N3CCN(C)CC3)CC2)ccc1Nc1ncnc(Nc2ccccc2S(=O)(=O)C(C)C)n1,-33.3%,-27.7%
CCC[C@H](Nc1nc(-c2ccc(NC(=O)NCC)c(OC)c2)ncc1C)c1cccnc1,-57.8%,-49.4%
Nc1ncnc2c1c(-c1cccc(OCc3ccccc3)c1)cn2C1CC(CN2CCCC2)C1 (centres undefined),-48%,-56.6%
OCc1ccc(-c2ccc(-c3ccc(CO)s3)o2)s1,-51.5%,-42.8%
COc1c(C)c2c(c(O)c1C/C=C(\C)CCC(=O)O)C(=O)OC2,-22.3%,-27.7%
NNc1nncc2ccccc12,-46.5%,-40.8%
CC[C@@H](C)Nc1cc(C(=O)N[C@H]2C[C@H]3CC[C@@H](C2)N3c2ccc(C(=O)C3CC3)cn2)c(C)cc1C(N)=O,-85.8%,-84.4%
NC1(c2ccc(-c3nc4ccn5c(=O)[nH]nc5c4cc3-c3ccccc3)cc2)CCC1,-42.7%,-39.4%
NC(=O)N1CCC(CC(=O)N2CCC([C@H]3c4ncc(Br)cc4CCc4cc(Cl)cc(Br)c43)CC2)CC1,-51%,-56.6%
CN(C)CCOc1ccc(/C(=C(/CCCl)c2ccccc2)c2ccccc2)cc1,-85.2%,-82.8%
Cc1ccc2c(Br)cc(Br)c(OC(=O)c3ccccc3)c2n1,-27.6%,-34.5%
CC1(COc2ccc3c(c2)ncn3-c2ccc3cccc(N4CCC(N)CC4)c3n2)COC1,-98.3%,-98%
COc1ccc(-c2cc3nccn3c(Nc3ncccc3C(N)=O)n2)cc1OC,-27.9%,-32.6%
Cc1cccc(-c2[nH]c(C(C)(C)C)nc2-c2ccc3c(c2)OCO3)n1,-79.2%,-50.7%
O=C(NO)c1cnc(N2CCN(S(=O)(=O)c3ccc4ccccc4c3)CC2)nc1,-64.4%,-48.5%
COC(=O)N[C@@H](C)CNc1nccc(-c2cn(C(C)C)nc2-c2cc(Cl)cc(NS(C)(=O)=O)c2F)n1,-69.5%,-72.4%
COc1ncc(-c2ccc3nccc(-c4ccnnc4)c3c2)cc1NS(=O)(=O)c1ccc(F)cc1F,-93.8%,-89.3%
C[C@H]1[C@@H](O)O[C@@H]2O[C@@]3(C)CC[C@H]4[C@H](C)CC[C@@H]1[C@@]24OO3,-30.9%,-30%
Cc1csc(-c2nnc(Nc3ccc(Oc4ncccc4-c4ccnc(N)n4)cc3)c3ccccc23)c1,-28.2%,-46.6%
Nc1nccc2c1ncn2[C@@H]1C=C(CO)[C@@H](O)[C@H]1O,-41.6%,-40.1%
COc1cc(C(=O)N2CCC(N3CCN(C)CC3)CC2)ccc1Nc1ncc2c(n1)N(C)c1ccccc1C(=O)N2C,-56.1%,-57.3%
O=C(c1ccc(-c2ccc(Cl)cc2)o1)N(Cc1ccccn1)c1ccc(N2CCNCC2)cc1,-45.7%,-21.3%
CCc1c(O)cc(O)c(C(=O)c2ccc(OCCN3CCOCC3)c(OC)c2)c1CC(=O)N(CCOC)CCOC,-93%,-90%

SMILES,cell viability activity [1],cell viability activity [2]
CNC(=O)Nc1ccc(-c2nc(N3CC4CCC(C3)O4)c3cnn(C4CCC5(CC4)OCCO5)c3n2)cc1,-50.9%,-19.4%
Nc1ccc2cc3ccc(N)cc3nc2c1,-64.5%,-47.4%
Cc1ccc(C(=O)Nc2cccc(C(F)(F)F)c2)cc1Nc1nc(-c2cccnc2)nc2c1cnn2C,-36.8%,-24.4%
Cc1nc2ccccc2n1Cc1ccc(Cl)cc1,-60.5%,-39.4%
C1CCC(C(CC2CCCCN2)C2CCCCC2)CC1 (centres undefined),-92.4%,-89%
Clc1ccc(Cn2c(CN3CCCC3)nc3ccccc32)cc1,-32.7%,11.6%
CN1CCC(NC(=O)c2cc(-c3c(O)cc(O)cc3Oc3ccc([N+](=O)[O-])cc3)on2)CC1,-26.7%,-21.1%
CC1(C)CC(=O)c2c(C(F)(F)F)nn(-c3ccc(C(N)=O)c(N[C@H]4CC[C@H](OC(=O)CN)CC4)c3)c2C1,-89.4% and -91.3% and -87.7%,-84.8% and -87.4% and -83.8%
CNc1ncc2cc(-c3cc(NC(=O)NCCC(C)(C)C)c(F)cc3C)c(C)nc2n1,-69%,-58.9%
CC(C)NC[C@@H](C(=O)N1CCN(c2ncnc3c2[C@H](C)C[C@H]3O)CC1)c1ccc(Cl)cc1,-53.6%,-35.4%
Cc1ccc(/C=C2\CNC/C(=C\c3ccc(C)cc3)C2=O)cc1,-93.6%,-92.7%
Nc1ccccc1NC(=O)c1ccc(CNC(=O)OCc2cccnc2)cc1,-71.7%,-77.2%
C=CCc1cccc(/C=N/NC(=O)CN2CCN(Cc3ccccc3)CC2)c1O,-71.9%,-42.7%
CN(C)Cc1c(C(=O)NCCOc2ccc(C(=O)NO)cc2)oc2ccccc12,-94.9%,-85.2%
CN(C)C(=O)[C@H](O)[C@H](Cc1ccccc1)NC(=O)c1cc2cc(Cl)ccc2[nH]1,-26.8%,7.41%
Clc1ccc(NN=C(c2ccccc2)c2ccccn2)nc1,-70.7%,-65.6%
C=C1C(=O)CC2CC3OC3(C)CCC3OC3(C)C[C@H](OC(C)=O)C1C2(C)C (some centres undefined),-28.6%,-25.5%
CO[C@@H](C(=O)N1Cc2[nH]nc(NC(=O)c3ccc(N4CCN(C)CC4)cc3)c2C1)c1ccccc1,-62%,-55.5%
COc1ccc2[nH]c3c(-c4cccc5ccccc45)nccc3c2c1,-69.1%,-60.2%
COC(=O)C1=C(C)NC(C)=C(C(=O)OC2CCCN(Cc3ccccc3)C2)C1c1cccc([N+](=O)[O-])c1 (centres undefined),-85.8%,-85.6%
COC(=O)c1ccc2c(C(=Nc3ccc(N(C)C(=O)CN4CCN(C)CC4)cc3)c3ccccc3)c(O)[nH]c2c1,-73.8%,-34.2%
Cc1ccccc1N(C)C(=O)c1ccc([S+]([O-])c2nccs2)c([N+](=O)[O-])c1 (centres undefined),-49.2%,-22.7%
CC(C)N(C[C@H]1O[C@@H](n2cnc3c(N)ncnc32)[C@H](O)[C@@H]1O)[C@H]1C[C@@H](CCc2nc3cc(C(C)(C)C)ccc3[nH]2)C1,-24.1%,-26.5%
CCc1nc(C(N)=O)c(Nc2ccc(N3CCC(N4CCN(C)CC4)CC3)c(OC)c2)nc1NC1CCOCC1,-46.8%,-61.8%
